Among the data in PubChem BioAssay AID602438 (Sanford-Burnham Center for Chemical Genomics, 2012) are inhibition values, retold here.

Each structure is given as a SMILES string. Screen size: about 360,000 compounds; about 3,100 (0.86%) were called active. The sample as a whole holds a higher share of actives than the screen did. Unmarked numbers belong to inactive results.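 The calls were made as follows: active = inhibition or corrected inhibition above about 18%, plus a signal ratio from 0.5 to 1.5 (limit read from the data, passing the limit was not always enough); inactive = the rest.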

In general, inhibition refers to the change of the read-out against control, counted positive when it falls.

The target of the experiment is Neuropilin-1 (Homo sapiens) (UniProt O14786). The experiment in a line: modulators of CendR peptide binding to NRP-1, primary screen, biochemical, fluorescence polarization, uHTS (AID 602438). To be noted: FAM-RPARPAR peptide binding to NRP-1, fluorescence polarization; at 25 µM; stronger effect = higher value. Background: Fluorescence polarisation rises when a labelled molecule tumbles more slowly, as on binding a larger partner.
Neuropilin-1 (Homo sapiens), sequence (O14786 whole entry, looked up): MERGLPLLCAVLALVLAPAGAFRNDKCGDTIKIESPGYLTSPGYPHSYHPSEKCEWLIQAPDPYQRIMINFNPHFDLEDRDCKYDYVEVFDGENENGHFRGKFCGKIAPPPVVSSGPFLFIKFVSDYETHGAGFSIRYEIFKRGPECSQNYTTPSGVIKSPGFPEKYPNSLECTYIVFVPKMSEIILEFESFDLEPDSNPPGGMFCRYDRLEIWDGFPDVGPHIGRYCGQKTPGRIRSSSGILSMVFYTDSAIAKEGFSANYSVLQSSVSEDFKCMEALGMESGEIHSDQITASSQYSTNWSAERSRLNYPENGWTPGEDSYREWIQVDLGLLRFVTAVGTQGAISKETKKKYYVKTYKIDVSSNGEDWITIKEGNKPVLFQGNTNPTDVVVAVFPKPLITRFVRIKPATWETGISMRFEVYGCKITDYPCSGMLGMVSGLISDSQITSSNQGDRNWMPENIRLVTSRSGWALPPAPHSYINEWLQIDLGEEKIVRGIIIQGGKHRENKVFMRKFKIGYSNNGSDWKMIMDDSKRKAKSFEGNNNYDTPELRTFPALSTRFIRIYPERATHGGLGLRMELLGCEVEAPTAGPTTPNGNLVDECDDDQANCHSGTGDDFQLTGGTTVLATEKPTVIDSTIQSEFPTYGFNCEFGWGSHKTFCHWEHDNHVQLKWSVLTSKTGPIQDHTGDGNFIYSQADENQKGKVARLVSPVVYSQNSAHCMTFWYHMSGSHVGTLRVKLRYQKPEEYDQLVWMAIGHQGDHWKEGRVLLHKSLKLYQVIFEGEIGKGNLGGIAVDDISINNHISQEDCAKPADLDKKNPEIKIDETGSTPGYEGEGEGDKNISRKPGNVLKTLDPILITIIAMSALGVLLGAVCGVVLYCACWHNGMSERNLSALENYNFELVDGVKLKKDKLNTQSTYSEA
In the case of `CN(C)CCOC(=O)C(c1ccccc1)C1(O)CCCC1` (configuration not stated), the inhibition was 5.3%. Take `Cc1cc(N2C(=O)c3ccc(C(=O)NCc4ccccc4)cc3C2=O)no1`: the inhibition was -12.4%. Then `CCN(CC(=O)Nc1cc(Cl)ccc1C)C(=O)Cn1c(=O)cnc2ccccc21`, with 9%; and `CCOC(=O)c1cc2n(c1N)-c1ccccc1C2=O`, with 29.5% (active); and `CC(C)OC(=O)c1cc(NC(=O)C2C3CCC(O3)C2C(=O)O)cc(C(=O)OC(C)C)c1` (configuration not stated), with -0.2%. The figure for `O=C(CSc1n[nH]c(-c2cccnc2)n1)Nc1ccnc2ccccc12` is -6.1%. Then `CC1(C(=O)Nc2ccc3c(c2)OCCO3)CSCC(=O)N1CCOc1ccccc1` (configuration not stated), with -11.3%. In the case of `Cc1ccc(CC2CC(=O)N(c3cc(C)ccc3C)C2=O)cc1` (configuration not stated), the inhibition is 50% (active). The figure for `Cn1c(=O)cc(OCCCC(=O)N2CCN(c3ccccn3)CC2)c2ccccc21` is -0.5%. The figure for `COc1ccc(C2CC(c3cccs3)=NN2C(=O)COC(=O)c2cc3ccccc3cc2O)cc1OC` (configuration not stated) is 6.7%; for `O=C(COC(=O)c1ccccn1)NNC(=O)c1ccc([N+](=O)[O-])cc1` it is 2.2%; for `O=C(O)C1CCCN1c1nc(Cl)ccc1[N+](=O)[O-]` (configuration not stated) it is -0.9%.

Regarding `CC(=O)C(C)n1cnc2scc(-c3ccc(C)cc3)c2c1=O` (configuration not stated), the inhibition is 7.4%. In the case of `Cc1ccc(OCC(=O)Nc2ccc(C(=O)O)cc2NC(=O)COc2ccc(C)c(C)c2)cc1C`, the inhibition was 0.7%. Then `CC(=O)N1c2ccc(S(=O)(=O)N3CCC(C(=O)NC4CCCC(C)C4C)CC3)cc2CC1C` (configuration not stated), with 1.3%.

Turning to `Cc1ccc(-c2ccc(C3=CC(=O)CC(C)(C)C3=O)cc2)cc1`, the inhibition was 4.5%. On to `O=C(C[n+]1cc(-c2ccc(Cl)c(Cl)c2)n2c1CCC2)c1cccs1`, for which the inhibition is -11.8%. The figure for `CC1(c2cccc(Br)c2)NC(=O)N(CC(=O)NCCC2=CCCCC2)C1=O` (configuration not stated) is 6.7%. Then `NNC(=O)C1CCCn2c1nc1sc3c(c1c2=O)CCCC3` (configuration not stated), with 1.2%; and `COc1cc(/C=C/c2ccc(/C=C/c3cc(OC)c(OC)c(OC)c3)cc2)cc(OC)c1OC`, with 20.5% (active). Then `O=C(OCc1ccccc1)N1CCC2CC1c1cc(N3CCN(S(=O)(=O)c4cc(Cl)cc(Cl)c4)CC3)ccc12` (configuration not stated), with 7.8%; and `CC1(C)C/C(=C(/C#N)C(N)=O)CCO1`, with 51% (active). Consider `N#C/C=C\Oc1ccc(Cl)cc1N`, for which the inhibition is -3.7%.

As to `O=C(CSc1nnc2n1CCCN2)c1ccccc1`, the inhibition was -7.7%.

As for `O=C(CNCc1ccco1)Nc1cc(S(=O)(=O)N2CCOCC2)ccc1N1CCCC1`, the inhibition is 7.8%. The figure for `CCC(C(=O)NC1CCCC1)N(C(=O)c1snc(C(N)=O)c1N)c1ccc2c(c1)OCCO2` (configuration not stated) is 5.9%; for `CCOC(=O)C1=CC[C@@H](c2ccccc2)N(S(=O)(=O)c2ccc(C)cc2)[C@H]1c1ccc(CC)cc1` it is 11.1%. Then `COC(=O)C1(C(=O)OC)C/C=C\CN(S(=O)(=O)c2ccccc2[N+](=O)[O-])CCC1`, with 4.4%; and `Cc1ccc(S(=O)(=O)N(CC(O)CN2C(=O)NC(C)(C)C2=O)c2cccc([N+](=O)[O-])c2)cc1` (configuration not stated), with 24.8% (active); and `Cc1cccc(N(C(=O)c2ccc(CN3CCOCC3)o2)C(C(=O)NC2CCCCC2)c2ccc(F)cc2)c1` (configuration not stated), with -7.1%. Then `C[C@H]1CN([C@@H](C)CO)C(=O)Cc2cc(NC(=O)Cc3ccccc3)ccc2O[C@H]1CN(C)S(=O)(=O)c1cccs1`, with 0.6%; and `Cc1nn(C)c(Cl)c1CN1CCC(n2nccc2NC(=O)C2CCCC2)CC1`, with -2.2%. In the case of `Cc1n[nH]c(=O)n1-c1ccc(Oc2ccccc2)cc1`, the inhibition is 20%. Take `CCOC(=O)C1(C)CCCN(C(=O)c2ccc(N(C)C)cc2)C1` (configuration not stated): the inhibition is -8.3%. The figure for `CCN(CC)S(=O)(=O)c1ccc2[nH]cc(C(=O)NCCc3ccccc3)c(=O)c2c1` is 8.6%; for `N#CC(C(N)=O)=C1CCC2(CC1)OCCCCO2` it is -11%; for `COc1ccc(CCN=C2SCC(=O)N2C)cc1OC` it is 0.9%. Then `Cc1ccccc1-c1nnc(SCC(=O)NCc2ccc3c(c2)OCO3)n1C`, with 38.3% (active); and `COc1ccc(COC(=O)c2ccc(Cl)c(S(=O)(=O)N3CCOCC3)c2)cc1F`, with -7.6%; and `COc1ccc(-c2oc3ncnc(NCCCO)c3c2-c2ccc(OC)cc2)cc1`, with 4.1%. Take `COCC1CCN(C(=O)CCc2nnc(C3(c4ccc(Cl)cc4)CCC3)o2)C1` (configuration not stated): the inhibition is 11.4%. Then `CCOC(=O)C(C)n1cnc2scc(-c3ccc(C)c(C)c3)c2c1=O` (configuration not stated), with 9.9%. Then `COc1c(O)ccc2c1CN1CCc3cc4c(cc3C1C2)OCO4` (configuration not stated), with 30% (active); and `CCOC(=O)c1c(/N=C/C2C(=O)CC(C)(C)CC2=O)sc(C)c1C`, with -41.2%; and `C=CCOc1ccc(C2/C(=C(\O)c3c(C)[nH]c(C(=O)OC)c3C)C(=O)C(=O)N2CCN(C)C)cc1` (configuration not stated), with 29.5% (active). Consider `COc1cc2c(cc1OC)C(C(C)C)=NC(C)(C)C2`, for which the inhibition is -1.6%. The figure for `O=C(NC1CCCC1)C(NS(=O)(=O)c1ccc(Br)s1)c1ccccc1` (configuration not stated) is -3%. The figure for `CC(C)Oc1ccc(CCC(=O)NNC(=S)NCc2ccccc2)cc1` is 37.4% (active); for `COc1ccc(NC(=O)c2oc3ccc(S(=O)(=O)N4CCOCC4)cc3c2C)cc1` it is 13.1%; for `Cc1ccccc1NC(=O)c1cc(S(=O)(=O)N2CCOCC2)cs1` it is 15%. The figure for `COCCNC(=O)c1ccc2c(c1)ncn2-c1ccc(C)c(Cl)c1` is 37.8% (active); for `CC1CC1C(=O)OCC(=O)Nc1cccc(F)c1` (configuration not stated) it is 5.8%. Turning to `N#Cc1ccc(C(=O)Nc2nc(-c3cccs3)c(C(=O)C(F)(F)F)s2)cc1`, the inhibition is 2.3%. Consider `Nc1c(C(=O)c2cccs2)sc2nsc(SCCN3CCCCC3)c12`, for which the inhibition is 131%. The figure for `COCCNC(=O)C1CCCN(Cc2ccccc2Cl)CC1` (configuration not stated) is 2%. As to `Cc1ccc(N(C(=O)CNC(=O)c2ccco2)C(C(=O)NC2CCCC2)c2ccncc2)cc1` (configuration not stated), the inhibition was 18.5% (active). Then `C[C@H](CO)N1C[C@H](C)[C@@H](CN(C)C(=O)c2cnccn2)Oc2ncc(Br)cc2C1=O`, with 2.9%.
